Holding throughout (assay): NCI-60 one-dose screen, 48 h (100 = growth as untreated, 0 = no growth, -100 = all killed)
Common to all, as to details: 10 µM unless noted

In experiment [1] the test system is NCI-H23 lung.
Experiment [2] relates to NCI-H226 lung.
Experiment [3] has as its system NCI-H322M lung.
Experiment [4] has as its system HOP-62 NSCLC.
Experiment [5] has as its system NCI-H460 lung.
In experiment [6] the test system is HOP-92 NSCLC.
The subject of experiment [7] is NCI-H522 lung.
For experiment [8], the system named is A549/ATCC NSCLC.
Experiment [9] has as its system COLO 205 colon.
For experiment [10], the system named is 786-0 renal.

About 83,000 compounds went through this panel and 20% of them were active in at least one assay; those are over-represented in the sample as a whole.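 Step 1: grow cells in 96-well plates. Step 2: add test compound at a single concentration. Step 3: incubate 48 h. Step 4: record percent growth.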 Unmarked numbers belong to inactive results. Calls of active or inactive are those of the source. How the source made its calls: active means growth percent below 10; inactive means the rest.

As to `Cc1ccc(S(=O)(=O)F)cc1C(=O)O`, the growth in [1] is 96.5%; in experiment [2], 95.8%; in [3], 77.6%; in [4], 97.7%; in experiment [5], 111%; in [6], 118%. Moreover, the figures for the growth in [7], in experiment [8] and in experiment [9] were 85.8%, 98.3% and 103%, respectively.
Regarding `CC1(C)N=C(N)N=C(N)N1c1ccc(CCC(=O)Nc2ccc(S(=O)(=O)F)cc2)c(Cl)c1`, the growth is 29.9% in [1]; 46.6% in [2]; 19.9% in [4]; 6.19% (active) in experiment [5]; 33.7% in experiment [6]; -0.414% (active) in [7]. Further, the values for the growth in [8], in experiment [10] and in experiment [9] were -5.32% (active), 20.6% and 45.3%, respectively.
`COC(=O)[C@@H](C)C[C@H](Cc1ccccc1)NC(=O)c1csc([C@@H](C[C@H](C(C)C)N(C)C(=O)[C@@H](NC(=O)[C@H]2CCCCN2C)C(C)C)OC(C)=O)n1`: the growth was 23.7% in [1]; 32.4% in [2]; 0.881% (active) in experiment [4]; 2.4% (active) in [5]; -13.5% (active) in [6]; -31.7% (active) in experiment [7]. Moreover, the growth in [8] is 14%; in [10], 4.12% (active); in experiment [9], -69.9% (active).
Regarding `CC[C@]12C=CCN3CC[C@@]4(c5ccc(OC)cc5N(C)[C@H]4[C@@](O)(C(=O)OC)[C@@H]1OC(=O)CCCC[P+](c1ccccc1)(c1ccccc1)c1ccccc1)[C@@H]32`, the growth is 6.4% (active) in [1]; 15.1% in [2]; 26.4% in experiment [4]; 18.4% in experiment [5]; -30% (active) in [6]; -5.5% (active) in experiment [7]. Also, the growth in experiment [8] was 22.1%; in experiment [10], 57.2%; in [9], -93.7% (active).
`C[C@]12CCc3nc(Nc4ccccc4F)sc3C1=CC[C@@H]1[C@@H]2CC[C@]2(C)C(=O)CC[C@@H]12`: the growth in [1] was 77.7%; in experiment [2] it was 85.9%; in experiment [4] it was 87.2%; in experiment [5], 60.3%; in [6], 116%; in [7] it was 79.1%. The growth is 76.7% in [8], 38.5% in experiment [10] and 75.7% in experiment [9].
On to `C#C[C@]1(OC(=O)CCCCCC)CC[C@H]2[C@@H]3CCC4=CC(=O)CC[C@@H]4[C@H]3CC[C@@]21C`, for which the growth in experiment [1] is 19%; in experiment [2] it was 54.8%; in experiment [4] it was 35.5%; in [5], 21.2%; in [6], 58.6%; in [7], 20.5%. Further, the growth in experiment [8] was 46.1%; in experiment [10] it was 56.5%; in [9], 29.3%.
`Cc1cc(N(CCCl)CCCl)ccc1C=Nc1ccccc1-c1ccccc1`: the growth in experiment [1] was 60.8%; in experiment [2], -38.8% (active); in experiment [4], 54.6%; in [5], 16.4%; in [6], 84.4%; in experiment [7], 99.5%. Further, the growth was 59.6% in [8], 52.1% in [10] and 86.1% in experiment [9].
As to `O=C(CC1(O)C(=O)N(Cc2ccccc2)c2ccc(Cl)cc21)c1ccc(C(=O)NCC2CCC3(CC2)OOC2(CCCCC2)OO3)cc1` (configuration not stated), the growth is -67% (active) in experiment [1]; -41.3% (active) in experiment [2]; -65.3% (active) in experiment [4]; -47.2% (active) in experiment [5]; -73.2% (active) in experiment [6]; -26.7% (active) in experiment [7]. The growth in [8] was -55.8% (active); in experiment [10], -73.6% (active); in experiment [9], -66.5% (active).
With `CC(CO)NC1CCCCC1` (configuration not stated), the growth was 103% in experiment [1]; 119% in experiment [2]; 102% in [3]; 102% in experiment [4]; 108% in experiment [5]; 78% in [6]. Besides, the growth was 103% in [7], 102% in experiment [8], 100% in experiment [10] and 113% in experiment [9].
As for `CCOP(=O)(NC[C@H]1O[C@](O)(CO)[C@@H](O)[C@@H]1O)OCC`, the growth in [1] was 97.4%; in [2], 75.9%; in experiment [4] it was 91%; in experiment [5], 105%; in experiment [6], 93.1%; in experiment [7] it was 88.3%. Also, the growth was 96.6% in [8], 99.8% in [10] and 102% in experiment [9].
In the case of `CCC1CC(O)c2c(O)c3c(c(O)c2C1O)C(=O)c1cccc(O)c1C3=O` (configuration not stated) (tested in a mixture with another compound), the growth in experiment [1] is -75.9% (active); in experiment [2] it was -9.01% (active); in [4], -62.2% (active); in [5], -53.6% (active); in [6], -29.3% (active); in experiment [7] it was -47.9% (active). Besides, the growth in [8] is -23.2% (active); in [10], -31% (active); in experiment [9], -46.4% (active).
In the case of `CC1=C(CCCOC(=O)CN)C2=C(C)C3(CC3)[C@@](C)(O)C(=O)C2=C1`, the growth is 9.41% (active) in [1]; 90.5% in experiment [2]; 71.5% in experiment [4]; 15.3% in experiment [5]; 70.5% in experiment [6]; 66.2% in experiment [7]. Moreover, the growth is 68.7% in experiment [8], 78.8% in [10] and 49.6% in experiment [9].
For `C=CCn1cc(C=C2C(=O)N(C)C(=O)N(C)C2=O)c2ccccc21`, the growth in [1] is 84.4%; in [2] it was -47.6% (active); in experiment [4], 97%; in experiment [5] it was 56%; in experiment [6], 91.2%; in experiment [7], 105%. The figures for the growth in experiment [8], in experiment [10] and in [9] were 107%, 101% and 116%, respectively.
In the case of `C[C@@]12CC=C3c4nc(Nc5cccc(O)c5)sc4CC[C@]3(C)[C@H]1CC[C@]1(C)C(=O)CC[C@@H]21`, the growth in [1] was 63.7%; in [2], 94.5%; in experiment [4], 27.5%; in [5], 43.9%; in [6], 64.3%; in experiment [7], -56.4% (active). The growth in experiment [8] is 55.4%; in [10] it was -0.522% (active); in experiment [9], 34.4%.
For `O=C1CN=C(c2ccc(Cl)cc2)c2sccc2N1`, the growth in [1] is 98%; in experiment [2], 93.6%; in experiment [4], 106%; in [5], 108%; in [6], 97.4%; in experiment [7], 82.5%. Moreover, the growth in experiment [8] was 101%; in experiment [10], 103%; in experiment [9] it was 123%.
Regarding `C[C@]12CC[C@H]3[C@@H](CC[C@]4(O)C[C@@H](O[C@@H]5O[C@H](CO)[C@@H](O[C@@H]6OC[C@@H](O)[C@H](O)[C@H]6O)[C@H](O)[C@H]5O)CC[C@]34C=O)[C@@]1(O)CC[C@@H]2C1=CC(=O)OC1`, the growth in experiment [1] is -37.1% (active); in experiment [2] it was -2.96% (active); in experiment [4] it was -68.4% (active); in experiment [5], -9.57% (active); in [6], 43.7%; in experiment [7] it was -35.2% (active). Moreover, the growth in [8] was -89.8% (active); in experiment [10], 0.0388% (active); in [9], 17.8%.
As to `COc1ccc([As]=[As]c2ccc(OC)c(NCS(=O)(=O)O)c2)cc1NCS(=O)(=O)O` (configuration not stated), the growth in [1] was 23.3%; in [2], 61.9%; in experiment [4], 39.7%; in experiment [5], 88.2%; in experiment [6], -21.9% (active); in experiment [7], -32.9% (active). Moreover, the growth in experiment [8] was 69.4%; in experiment [10], -46.4% (active); in experiment [9], 2.8% (active).
As to `O=C1C2C(C(=O)[N]1[Hg][c]1cccs1)C1(Cl)C(Cl)=C(Cl)C2(Cl)C1(Cl)Cl` (configuration not stated), the growth in experiment [1] is -1.96% (active); in [2] it was 97.1%; in experiment [4], 10.5%; in experiment [5], 52.7%; in [6] it was -51.4% (active); in experiment [7] it was -89.8% (active). In addition, the results for the growth in experiment [8], in [10] and in experiment [9] were 80.4%, -90.2% (active) and -71.4% (active), respectively.
Turning to `C[S+]1C=Cc2ccccc2C1c1ccc(Cl)cc1` (configuration not stated), the growth in experiment [1] is 83.7%; in experiment [3], 99.5%; in [4] it was 126%; in experiment [5], 99.6%; in experiment [6], -54.5% (active); in [7], 18.9%. In addition, the growth was 78.9% in [8], 111% in experiment [10] and 114% in experiment [9].
For `CC(=O)c1ccc(C(=O)NCC2CCC3(CC2)OOC2(CCCCC2)OO3)cc1`, the growth was 22.8% in experiment [1]; 85.8% in experiment [2]; 16.4% in experiment [4]; 88.1% in experiment [5]; -31.4% (active) in experiment [6]; 60.8% in [7]. The growth in experiment [8] is 23.5%; in experiment [10] it was -70.5% (active); in experiment [9], 97.1%.
Take `COC(=O)[C@H](C[C@H](Cc1ccccc1)NC(=O)c1csc([C@@H](C[C@H](C(C)C)N(C)C(=O)[C@@H](NC(=O)[C@H]2CCCCN2C)C(C)C)OC(C)=O)n1)NC(=O)OCc1ccccc1`: the growth in experiment [1] was 30.2% [8.5 µM]; in [2], -42.6% [8.5 µM] (active); in experiment [4], 18.6% [8.5 µM]; in [5] it was 5.67% [8.5 µM] (active); in experiment [6], 28.2% [8.5 µM]; in [7], -30.4% [8.5 µM] (active). The growth was 18.8% [8.5 µM] in experiment [8], 15.2% [8.5 µM] in experiment [10] and -53.3% [8.5 µM] (active) in experiment [9].
In the case of `C/C(=C\c1ccn(-c2ccccc2N)n1)[C@@H]1C[C@@H]2O[C@]2(C)CCC[C@H](C)[C@H](O)[C@@H](C)C(=O)C(C)(C)[C@@H](O)CC(=O)O1`, the growth in [1] is 20.4%; in experiment [3], 16.6%; in [4] it was 41.7%; in experiment [5], 14.9%; in [6], 77.4%; in experiment [7], 11.7%. In addition, the growth in [8] was 24.8%; in experiment [10], 17.8%; in experiment [9], -4.12% (active).
As to `COc1ccc2nc(NC(=O)COc3cc(/C=C\c4cc(OC)c(OC)c(OC)c4)ccc3OC)sc2c1`, the growth in experiment [1] was 32.1%; in experiment [2] it was 40.1%; in experiment [4], 45%; in [5], 4.25% (active); in [6], 50.9%; in [7], -19.7% (active). Also, the results for the growth in experiment [8], in experiment [10] and in experiment [9] were 25.7%, 61% and 26%, respectively.
For the compound `O=C(Nc1ccc(O)cc1)C(Cl)(Cl)Cl`, the growth in [1] is 101%; in experiment [2], 101%; in [4] it was 104%; in experiment [5], 105%; in [6], 105%; in experiment [7], 91.2%. Moreover, the growth is 98.4% in experiment [8], 95.2% in [10] and 102% in [9].

Source of the values: PubChem BioAssay (NCI).
